Inconclusive results are not listed. Entries that show only a call come without a potency. The source holds several records for some structures; these can differ, active in one and inactive in another. The source made the active and inactive calls. Unless noted, calls come from the whole dose curve; as a rule, active = well fitted curve in the direction sought with a large enough effect in the repeat runs; inconclusive = weak or mixed curves; inactive = no such curve, though single readings can be large; an effect the other way counts as inactive or inconclusive.
What was measured:
[1] = A CellTox Green Cytotoxicity Assay to monitor cytotoxicity in HepG2 cells - 8 hour (AID 1224890); note: nearly all actives have a fitted effect of over 45% in size
Summary of the method: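 Cells and non-lytic dye reagent are dispensed together (600 HepG2 cells/well) and incubated 5 h before DMSO compound transfer. Kinetic fluorescence is then recorded in the same wells during 40 h at 37 C.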

[2] = qHTS assay to identify small molecule antagonists of the estrogen receptor alpha (ER-alpha) signaling pathway using the BG1 cell line in the presence of 0.1 nM 17-beta-estradiol - cell viability counter screen (AID 1259241); note: nearly all actives have a fitted effect of over 40% in size
Summary of the method: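 The cell line endogenously expresses full-length ER-alpha and carries four EREs driving luciferase. Cells are cultured 5 days hormone-free, treated 22 hr with compounds and 0.1 nM estradiol, then viability is read by fluorescence.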

[3] = qHTS assay to identify small molecule antagonists of the androgen receptor (AR) signaling pathway using the MDA cell line in the presence of 0.5 nM R1881 - cell viability counter screen (AID 1259242); note: nearly all actives have a fitted effect of over 45% in size
Summary of the method: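 Steps: plate MDA-kb2 cells, rest 5 hr at 37C without CO2; pin in compounds in DMSO; add R1881 to 0.5 nM final; incubate 16 hr; add CellTiter-Fluor, 30 min; read fluorescence.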

[4] = qHTS assay to identify small molecule phospholipidosis (PLD) inducers (AID 1259344; active = well fitted curve in the direction sought with a large enough effect; an effect the other way counts as inactive or inconclusive)
Summary of the method: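 Cells (HepG2, 900 per well) attach for 4 h, receive LipidTOX Red and compound together, incubate 24 h at 37 C, are fixed 30 min with paraformaldehyde/Hoechst, then imaged at one site per well.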

[5] = qHTS assay to identify small molecule HDAC inhibitors (AID 1259364);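 note: wild-type HCT-116 cells with endogenous class I/II HDAC activity; top concentration of the series differs between compounds; nearly all actives have a fitted effect of over 45% in size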
Summary of the method: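 Cells (HCT-116, wild type) are seeded at 1,500 per well, incubated overnight, treated with compound in DMSO for 2 hr, then developed with HDAC-Glo I/II reagent for 30 min at room temperature.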

[6] = qHTS assay to identify small molecule HDAC inhibitors - cell viability counter screen (AID 1259365); note: series mostly up to about 92 µM; nearly all actives have a fitted effect of over 50% in size
Summary of the method: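 Viability readout: CellTiter-Glo luminescence. Wild-type HCT-116 cells, 2hr compound treatment following overnight attachment at 37 C.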

[7] = qHTS assay to identify small molecule agonists of the sonic hedgehog signaling (Shh) pathway - cell viability counter screen (AID 1259366); note: nearly all actives have a fitted effect of over 50% in size
Summary of the method: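 Viability measured fluorometrically (CellTiter-Fluor, 1hr, 37C) in 3T3 Gli1-Luc reporter cells after 23hr compound exposure within a 24hr incubation at 37C/5% CO2.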

[8] = qHTS assay to identify small molecule agonists of the sonic hedgehog signaling (Shh) pathway (AID 1259368; calls by dose curve;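 note: NIH/3T3-derived 3T3Gli1-Luc cells carrying a stable Gli1-driven firefly luciferase reporter; series mostly up to about 92 µM; nearly all actives have a fitted effect of over 15% in size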)
Summary of the method: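 Cells of a mouse NIH/3T3 clone stably expressing luciferase under the Gli1 transcriptional response element are exposed to test chemicals for 24 hr at 37 C. Pathway activation is detected as a rise in luminescence.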

[9] = qHTS assay to identify small molecule antagonists of the sonic hedgehog signaling (Shh) pathway (AID 1259369; calls by dose curve; note: nearly all actives have a fitted effect of over 45% in size)
Summary of the method: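 Cells are plated and held 4hr at 37 C, compounds (DMSO) are pinned in, conditioned medium is added to stimulate the pathway, and after 24hr luciferase reagent is added for 30min before luminescence is read.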

[10] = qHTS assay to identify small molecule agonists of the androgen receptor (AR) signaling pathway in the presence of an antagonist - cell viability counter screen (AID 1259379);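 note: MDA-kb2 human breast cancer cells carrying an MMTV luciferase reporter; series mostly up to about 92 µM; nearly all actives have a fitted effect of over 25% in size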
Summary of the method: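 Cytotoxicity is assessed by CellTiter-Fluor in MDA-kb2 cells carrying an MMTV-driven luciferase reporter. Cells receive 3.0uM nilutamide plus compounds at 15 concentrations and incubate 16 hr at 37C without CO2 before fluorescence reading.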

[11] = qHTS assay to identify small molecule agonists of the estrogen receptor beta (ER-beta) signaling pathway - cell viability counter screen (AID 1259380); note: nearly all actives have a fitted effect of over 30% in size
Summary of the method: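 Cytotoxicity is measured in parallel with the reporter screen: after 16 hr compound exposure at 37C and a 2 hr LiveBLAzer step, CellTiter-Glo is added to the same ER-beta-UAS-bla HEK293T wells and luminescence read after 30 min.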

[12] = qHTS assay to identify small molecule antagonists of the estrogen receptor beta (ER-beta) signaling pathway - cell viability counter screen (AID 1259382); note: series mostly up to about 92 µM; nearly all actives have a fitted effect of over 55% in size
Summary of the method: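 Cytotoxicity counter screen multiplexed with the beta-lactamase antagonist assay: GripTite HEK293T ER-beta-bla cells were treated 16 hr with test chemicals in the presence of 1nM 17-beta-estradiol, and viability was measured by CellTiter-Glo.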

[13] = molecular target: Estrogen receptor (Homo sapiens) (UniProt P03372); test: qHTS assay to identify small molecule antagonists of the estrogen receptor alpha (ER-alpha) signaling pathway using the BG1 cell line in the presence of 0.1 nM 17-beta-estradiol (AID 1259244); note: nearly all actives have a fitted effect of over 50% in size
Estrogen receptor (Homo sapiens), sequence (P03372 whole entry, looked up): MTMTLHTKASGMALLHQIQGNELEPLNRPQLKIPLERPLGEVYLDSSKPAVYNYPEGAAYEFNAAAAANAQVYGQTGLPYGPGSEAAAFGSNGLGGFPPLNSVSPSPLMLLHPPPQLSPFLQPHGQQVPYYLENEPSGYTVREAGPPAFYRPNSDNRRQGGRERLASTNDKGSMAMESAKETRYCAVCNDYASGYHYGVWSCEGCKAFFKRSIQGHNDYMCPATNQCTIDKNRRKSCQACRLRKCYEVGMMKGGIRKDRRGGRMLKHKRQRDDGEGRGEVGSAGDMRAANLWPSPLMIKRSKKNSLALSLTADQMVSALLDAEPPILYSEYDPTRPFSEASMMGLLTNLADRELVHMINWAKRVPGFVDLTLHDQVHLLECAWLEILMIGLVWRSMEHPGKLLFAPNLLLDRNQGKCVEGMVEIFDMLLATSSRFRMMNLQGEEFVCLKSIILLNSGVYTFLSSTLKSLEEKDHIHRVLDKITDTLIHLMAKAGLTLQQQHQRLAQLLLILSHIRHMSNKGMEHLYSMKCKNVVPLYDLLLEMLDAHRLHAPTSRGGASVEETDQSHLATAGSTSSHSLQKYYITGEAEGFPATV
Summary of the method: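 Antagonist mode: compounds in DMSO are pinned onto VM7Luc4E2 reporter cells, 0.1 nM final 17beta-estradiol is added, and after 22 h at 37C luciferase luminescence is measured with ONE-Glo.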

[14] = qHTS assay to identify small molecule antagonists of the sonic hedgehog signaling (Shh) pathway - cell viability counter screen (AID 1259367); note: nearly all actives have a fitted effect of over 55% in size
Summary of the method: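 Cytotoxicity was assessed in parallel with Shh reporter activity by measuring live-cell protease fluorescence (CellTiter-Fluor) in NIH/3T3 cells stably carrying Gli1-Luc, treated with compound under conditioned medium stimulation for 23 hr plus 1 hr reagent incubation.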

[15] = molecular target: Estrogen receptor beta (Homo sapiens) (UniProt Q92731); test: qHTS assay to identify small molecule agonists of the estrogen receptor beta (ER-beta) signaling pathway (AID 1259377; active = well fitted activation curve with a large enough effect in the signal ratio in the repeat runs, not every such curve was filed as active; the % refers to the signal ratio; note: potency is the fitted concentration of half-maximal effect)
Estrogen receptor beta (Homo sapiens), sequence (Q92731 whole entry, looked up): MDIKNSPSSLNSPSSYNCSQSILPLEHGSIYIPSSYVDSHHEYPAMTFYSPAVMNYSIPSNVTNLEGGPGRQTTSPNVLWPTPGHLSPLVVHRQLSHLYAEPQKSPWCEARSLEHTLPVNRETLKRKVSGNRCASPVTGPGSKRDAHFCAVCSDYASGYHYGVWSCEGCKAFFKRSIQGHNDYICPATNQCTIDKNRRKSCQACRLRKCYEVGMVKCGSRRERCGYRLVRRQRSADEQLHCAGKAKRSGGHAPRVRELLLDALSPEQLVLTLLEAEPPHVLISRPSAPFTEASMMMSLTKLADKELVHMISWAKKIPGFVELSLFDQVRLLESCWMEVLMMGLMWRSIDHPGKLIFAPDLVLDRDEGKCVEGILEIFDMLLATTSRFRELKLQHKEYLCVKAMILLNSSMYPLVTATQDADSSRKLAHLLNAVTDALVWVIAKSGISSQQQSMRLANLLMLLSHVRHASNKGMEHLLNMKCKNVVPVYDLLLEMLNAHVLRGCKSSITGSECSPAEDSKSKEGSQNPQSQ
Summary of the method: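 A UAS-controlled beta-lactamase reporter in ER-beta-UAS-bla HEK293T cells reports receptor activation. Compounds act for 16 hr at 37C in 2% charcoal-stripped serum, and a FRET substrate is read by fluorescence after 2 hours.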

[16] = molecular target: Estrogen receptor beta (Homo sapiens) (UniProt Q92731); test: qHTS assay to identify small molecule antagonists of the estrogen receptor beta (ER-beta) signaling pathway (AID 1259378; active = well fitted inhibition curve with a large enough effect in the signal ratio in the repeat runs, not every such curve was filed as active; the % refers to the signal ratio)
Summary of the method: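 ER-beta-UAS-bla HEK293T (GripTite) cells in 2% charcoal-stripped FBS medium were preincubated 6 hr at 37C, dosed with compound, then stimulated with 1 nM E2 (final) for 16 hr; beta-lactamase reporter read by B/G FRET fluorescence after 2 hr substrate loading.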

[17] = molecular target: Estrogen receptor (Homo sapiens) (UniProt P03372); test: qHTS assay to identify small molecule agonists of the estrogen receptor alpha (ER-alpha) signaling pathway in the presence of an antagonist (AID 1259383; calls by dose curve; note: nearly all actives have a fitted effect of over 15% in size; note: potency is the fitted concentration of half-maximal effect; for activation: top concentration of the series differs between compounds)
Summary of the method: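 Agonist-mode confirmation in the presence of the ER antagonist ICI-182,780 at 10.0nM final. Breast-derived VM7Luc4E2 reporter cells were exposed to compounds for 22hr, and ERE-driven luciferase was quantified by luminescence.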

[18] = qHTS assay to identify small molecule agonists or antagonists of the thyroid stimulating hormone receptor (TSHR) signaling pathway - wild type cell line counter screen (AID 1259384; calls by dose curve)
Summary of the method: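 Wild-type HEK293 cells were plated 18 h at 37 C/5% CO2, pin-dosed with compound plus Ro20-1724 medium, held 30 min at room temperature, then given cAMP-d2 and anti-cAMP-cryptate; fluorescence was read after 1 h. Fifteen concentrations, triplicate.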

CCCCNC(=O)NS(=O)(=O)c1ccc(C)cc1
Potency [1]: inactive
Potency [2]: inactive
Potency [3]: inactive
Potency [4]: inactive
Potency [5]: inactive
Potency [6]: inactive
Potency [7]: inactive
outcome [8]: inactive
Potency [9]: inactive
Potency [10]: inactive
Potency [11]: inactive
Potency [12]: inactive

C=C(C)C(=O)OCC(C)O (stereo unspecified)
Potency [1]: inactive
Potency [2]: inactive
Potency [3]: inactive
Potency [13]: inactive
Potency [5]: inactive
Potency [6]: inactive
Potency [7]: inactive
Potency [14]: inactive
outcome [8]: inactive
Potency [9]: inactive
Potency [15]: inactive
Potency [16]: inactive
Potency [10]: inactive
Potency [11]: inactive
Potency [12]: inactive
Potency [17]: inactive
Potency [18]: inactive

C[C@](N)(Cc1ccc(O)c(O)c1)C(=O)O
Potency [1]: inactive
Potency [2]: inactive
Potency [3]: inactive
Potency [4]: inactive
Potency [5]: inactive
Potency [6]: inactive
Potency [7]: inactive
Potency [14]: inactive
outcome [8]: inactive
Potency [9]: inactive
Potency [10]: inactive
Potency [11]: inactive
Potency [12]: inactive

CN(N=O)C(=O)N[C@@H]1[C@@H](O)[C@H](O)[C@@H](CO)O[C@@H]1O
Potency [1]: inactive
Potency [2]: inactive
Potency [3]: inactive
Potency [13]: inactive
Potency [4]: inactive
Potency [5]: inactive
Potency [6]: inactive
Potency [7]: inactive
outcome [8]: inactive
Potency [9]: inactive
Potency [10]: inactive
Potency [11]: inactive
Potency [12]: inactive
Potency [17]: inactive
Potency [18]: inactive

NC1CCCCC1
Potency [1]: inactive
Potency [2]: inactive
Potency [3]: inactive
Potency [13]: inactive
Potency [5]: inactive
Potency [6]: inactive
Potency [7]: inactive
Potency [14]: inactive
outcome [8]: inactive
Potency [9]: inactive
Potency [15]: 2.75 µM (active) and inactive
Potency [16]: inactive
Potency [10]: inactive
Potency [11]: inactive
Potency [12]: inactive
Potency [17]: 1.09 µM (active) and inactive
Potency [18]: inactive

O=C1c2c(O)cccc2Cc2cccc(O)c21
Potency [1]: inactive
Potency [2]: inactive
Potency [3]: inactive
Potency [4]: inactive
Potency [5]: inactive
Potency [6]: inactive
Potency [7]: inactive
outcome [8]: inactive
Potency [9]: inactive
Potency [10]: inactive
Potency [11]: inactive
Potency [12]: inactive
Potency [18]: inactive

Oc1ccccc1
Potency [1]: inactive
Potency [2]: inactive
Potency [3]: inactive
PLD induction [4]: 0.811% [at 7.66 µM] (inactive)
Potency [5]: inactive
Potency [6]: inactive
Potency [7]: inactive
outcome [8]: inactive
Potency [9]: inactive
Potency [10]: inactive
Potency [11]: inactive
Potency [12]: inactive
Potency [18]: inactive

O=CC(=O)c1ccccc1
Potency [1]: inactive
Potency [2]: inactive
Potency [3]: inactive
Potency [13]: inactive
Potency [5]: inactive
Potency [7]: inactive
Potency [14]: inactive
outcome [8]: inactive
Potency [9]: inactive
Potency [15]: inactive
Potency [16]: inactive
Potency [10]: inactive
Potency [11]: inactive
Potency [12]: inactive
Potency [17]: inactive
Potency [18]: inactive

— PubChem BioAssay (Tox21)
